Records with an inconclusive call do not appear. A call without a number means that no potency is given here. Calls of active or inactive are those of the source. Calls come from the whole dose curve; as a rule, active = well fitted curve in the direction sought with a large enough effect in the repeat runs; inconclusive = weak or mixed curves; inactive = no such curve, though single readings can be large; an effect the other way counts as inactive or inconclusive.
Test system: not listed separately
Test: qHTS assay to identify small molecule antagonists of the estrogen receptor alpha (ER-alpha) signaling pathway using the BG1 cell line - cell viability counter screen (AID 743081);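 note: compound given together with 17beta-estradiol as the ER stimulus; nearly all actives have a fitted effect of over 45% in size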
Conditions: BG1Luc4E2 viability, CellTiter-Fluor, 22 h; series mostly up to 70.3 µM

Row | Structure (SMILES) | Potency
1 | O=C(O)CN(CCN(CC(=O)O)CC(=O)O)CCN(CC(=O)O)CC(=O)O | inactive
2 | CCN(CCCc1ccccc1)CCCc1ccccc1 | inactive
3 | CC(C)S | inactive
4 | CC1(C)C(=O)N(Cl)C(=O)N1Br | inactive
5 | ClC(Cl)Cl | inactive
6 | CCNCCO | inactive
7 | CCc1nnc(NS(=O)(=O)c2ccc(N)cc2)s1 | inactive
8 | O=S(=O)(O)C(F)(F)F | inactive
9 | CC1CN(c2ccccc2)NC1=O (stereo not given) | inactive
10 | COc1ccc(S(=O)(=O)Nc2nnc(CC(C)C)s2)cc1 | inactive
11 | COc1cc(Cl)ccc1Cl | inactive
12 | C[C@]12C(=O)OC(=O)[C@H]1[C@H]1C=C[C@@H]2C1 | inactive
13 | CC(C)C[C@H](NC(=O)OCC1c2ccccc2-c2ccccc21)C(=O)O | inactive
14 | O=c1[nH]c(=O)n([C@H]2C[C@H](O)[C@@H](CO)O2)cc1C(F)(F)F | inactive
15 | CC(C)(CO)[C@@H](O)C(=O)NCCC(=O)O | inactive
16 | O=c1oc2c(O)c(O)cc3c(=O)oc4c(O)c(O)cc1c4c23 | inactive
17 | O=C(O)c1ccccc1Nc1cc(Cl)ccc1C(=O)O | inactive
18 | CC(=O)Nc1ccc(C)c(Cl)c1 | inactive

Row | Structure (SMILES) | Potency
19 | Cc1cccc(C)c1NC(=O)CN1CCCCCC1 | inactive
20 | CCOC(=O)C1CC(=O)C(=C(O)C2CC2)C(=O)C1 (stereo not given) | inactive
21 | CC1=C(O)C(=O)OC1C (stereo not given) | inactive
22 | CC(C)=CCCC(C)CCOC=O (stereo not given) | inactive
23 | Oc1ccccc1F | inactive
24 | NC/C=C/C(=O)O | inactive
25 | CCCCCCCCc1ccc(S(=O)(=O)O)cc1 | inactive
26 | COC(=O)c1ccc(OC)cc1 | inactive
27 | CCc1cc(Cl)c(OC)c(C(=O)NC[C@@H]2CCCN2CC)c1O | inactive
28 | FC(F)(F)c1ccccc1 | inactive
29 | C=CC1CO1 (stereo not given) | inactive
30 | OCCN1CCN(CCO)CC1 | inactive
31 | CN1CCN(c2c(F)cc3c(=O)c(C(=O)O)cn4c3c2SCC4)CC1 | inactive
32 | COc1ccc2nc(NC(=O)Nc3ccccc3)sc2c1 | inactive
33 | CC/C=C\CCOC(=O)CCCCC | inactive
34 | CCCCOc1cc(C(=O)NCCN(CC)CC)c2ccccc2n1 | inactive
35 | CC1=NN(c2cc(Cl)c(S(=O)(=O)O)cc2Cl)C(=O)C1N=Nc1ccc(S(=O)(=O)O)cc1 (stereo not given) | inactive

Biological target: Aromatase (Homo sapiens) (UniProt P11511)
Test: qHTS assay to identify aromatase inhibitors (AID 743083); note: nearly all actives have a fitted effect of over 55% in size
Conditions: MCF-7 aro ERE, testosterone-driven ERE luciferase, 24 h; series mostly up to 70.3 µM

Aromatase (Homo sapiens), sequence (P11511 whole entry, looked up): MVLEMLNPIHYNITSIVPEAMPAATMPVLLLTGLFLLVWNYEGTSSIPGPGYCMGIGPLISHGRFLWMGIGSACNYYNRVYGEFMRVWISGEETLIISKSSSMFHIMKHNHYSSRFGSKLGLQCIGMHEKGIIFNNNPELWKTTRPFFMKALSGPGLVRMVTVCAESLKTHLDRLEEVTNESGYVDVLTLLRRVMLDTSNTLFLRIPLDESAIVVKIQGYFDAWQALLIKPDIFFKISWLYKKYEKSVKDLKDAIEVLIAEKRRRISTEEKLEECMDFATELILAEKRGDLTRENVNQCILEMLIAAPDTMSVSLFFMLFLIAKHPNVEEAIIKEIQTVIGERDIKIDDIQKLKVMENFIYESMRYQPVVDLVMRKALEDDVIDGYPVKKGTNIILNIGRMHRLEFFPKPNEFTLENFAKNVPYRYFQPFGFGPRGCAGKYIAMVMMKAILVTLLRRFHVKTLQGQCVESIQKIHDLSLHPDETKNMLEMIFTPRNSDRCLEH

Row | Structure (SMILES) | Potency
36 | O=C(O)CN(CCN(CC(=O)O)CC(=O)O)CCN(CC(=O)O)CC(=O)O | inactive
37 | CCN(CCCc1ccccc1)CCCc1ccccc1 | inactive
38 | CC(C)S | inactive
39 | CC1(C)C(=O)N(Cl)C(=O)N1Br | inactive
40 | ClC(Cl)Cl | inactive
41 | CCNCCO | inactive
42 | CCc1nnc(NS(=O)(=O)c2ccc(N)cc2)s1 | inactive
43 | O=S(=O)(O)C(F)(F)F | inactive
44 | CC1CN(c2ccccc2)NC1=O (stereo not given) | inactive
45 | COc1ccc(S(=O)(=O)Nc2nnc(CC(C)C)s2)cc1 | inactive
46 | COc1cc(Cl)ccc1Cl | inactive
47 | C[C@]12C(=O)OC(=O)[C@H]1[C@H]1C=C[C@@H]2C1 | inactive
48 | CC(C)C[C@H](NC(=O)OCC1c2ccccc2-c2ccccc21)C(=O)O | inactive
49 | O=c1[nH]c(=O)n([C@H]2C[C@H](O)[C@@H](CO)O2)cc1C(F)(F)F | inactive
50 | CC(C)(CO)[C@@H](O)C(=O)NCCC(=O)O | inactive
51 | O=c1oc2c(O)c(O)cc3c(=O)oc4c(O)c(O)cc1c4c23 | inactive
52 | O=C(O)c1ccccc1Nc1cc(Cl)ccc1C(=O)O | inactive
53 | CC(=O)Nc1ccc(C)c(Cl)c1 | inactive

Row | Structure (SMILES) | Potency
54 | Cc1cccc(C)c1NC(=O)CN1CCCCCC1 | inactive
55 | CCOC(=O)C1CC(=O)C(=C(O)C2CC2)C(=O)C1 (stereo not given) | inactive
56 | CC1=C(O)C(=O)OC1C (stereo not given) | inactive
57 | Oc1ccccc1F | inactive
58 | NC/C=C/C(=O)O | inactive
59 | CCCCCCCCc1ccc(S(=O)(=O)O)cc1 | inactive
60 | COC(=O)c1ccc(OC)cc1 | inactive
61 | CCc1cc(Cl)c(OC)c(C(=O)NC[C@@H]2CCCN2CC)c1O | inactive
62 | FC(F)(F)c1ccccc1 | inactive
63 | C=CC1CO1 (stereo not given) | inactive
64 | OCCN1CCN(CCO)CC1 | inactive
65 | CN1CCN(c2c(F)cc3c(=O)c(C(=O)O)cn4c3c2SCC4)CC1 | inactive
66 | COc1ccc2nc(NC(=O)Nc3ccccc3)sc2c1 | inactive
67 | CC(=O)Oc1cc(C(C)C)c(OCCN(C)C)cc1C | inactive
68 | CC/C=C\CCOC(=O)CCCCC | inactive
69 | CCCCOc1cc(C(=O)NCCN(CC)CC)c2ccccc2n1 | inactive
70 | CC1=NN(c2cc(Cl)c(S(=O)(=O)O)cc2Cl)C(=O)C1N=Nc1ccc(S(=O)(=O)O)cc1 (stereo not given) | inactive

— PubChem BioAssay (Tox21)
